Compound activity as filed in PubChem BioAssay.
This is a sample that favours compounds with a hit; in the whole collection about 2.6% have one here.
Ba/F3 V617F tox: lowers viability of Ba/F3 cells expressing EpoR and JAK2V617F. AID 1446. 220,000 compounds, 1.1% hits. inhibition, % at 5.6 µM. ATP luminescence;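 active means inhibition above the campaign mean plus 3 SD over all tested compounds, cut at about 24% in these data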;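 further: cytokine-independent growth of Ba/F3 cells driven by EpoR plus mutant JAK2; 0% = DMSO-treated cells and 100% = JAK inhibitor I control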
IEC-6 tox-1: counter-screen for KLF5 inhibitors: cytotoxicity in IEC-6 cells | IEC-6 cytotoxicity, luminescence viability | inhibition, % at 5 µM | 290,000 compounds, 0.78% hits | AID 1825; in the data active means inhibition above about 22%;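 further: 0% = plate median of test compound wells and 100% = cytotoxic reference compound wells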
KLF5 inhibitor: suppresses KLF5 promoter-driven expression | DLD-1 KLF5 promoter-luciferase reporter, luminescence | AID 1700 | 290,000 compounds, 0.23% hits | inhibition, % at 5 µM;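 active means inhibition above a per-plate limit of that plate's mean compound inhibition plus 3 SD, cut at about 60% in these data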;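 further: 0% = DMSO wells and 100% = LY294002 at 200 µM; higher means less KLF5 promoter-driven luciferase light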
GPR7 antag: blocks human GPR7 receptor signaling; inhibition, % at 4.4 µM; GPR7-expressing cells, fluorescence antagonist assay; 290,000 compounds, 1.1% hits; P48145; in the data active means inhibition above about 16%, passing the limit was not always enough;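 further: cells stimulated with the agonist NPW; 0% = agonist with vehicle and 100% = vehicle without agonist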
Target sequence (P48145 whole entry, looked up): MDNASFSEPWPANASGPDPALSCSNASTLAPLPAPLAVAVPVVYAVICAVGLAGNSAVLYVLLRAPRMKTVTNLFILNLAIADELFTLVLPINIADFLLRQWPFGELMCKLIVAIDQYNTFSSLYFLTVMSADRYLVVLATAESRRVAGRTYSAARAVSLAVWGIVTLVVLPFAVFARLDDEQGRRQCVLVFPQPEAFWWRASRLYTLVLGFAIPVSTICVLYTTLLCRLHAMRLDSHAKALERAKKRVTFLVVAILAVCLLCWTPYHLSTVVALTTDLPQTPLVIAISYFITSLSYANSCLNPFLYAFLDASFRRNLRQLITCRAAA
BaF3 tox: reduces parental Ba/F3 cell viability, JAK2V617F counter-screen. CellTiter-Glo ATP luminescence. inhibition, % at 5.6 µM. 220,000 compounds, 1.1% hits. AID 1486;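 active means inhibition above a per-campaign cutoff, the mean inhibition of all tested compounds plus 3 SD, cut at about 27% in these data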;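 further: 0% = DMSO wells and 100% = JAK Inhibitor I control wells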
DNA FID counter: counter-screen for HCV NS3 helicase inhibitors: DNA intercalator displacement. DNA fluorescent intercalator displacement, fluorescence. inhibition, % at 7.9 µM. 290,000 compounds, 0.17% hits. AID 1845; in the data active means inhibition above about 37%;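 further: 0% = vehicle and 100% = reference compound; higher means more ethidium bromide displaced from hairpin DNA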
KLF5 inh confirm: KLF5 inhibition, confirmation assay. shares compounds with KLF5 inhibitor. AID 1834. DLD-1 KLF5 promoter firefly luciferase reporter, luminescence. inhibition, % at 4 µM. 610 compounds, 79% hits;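 active means inhibition above a set limit taken from the earlier primary screen, cut at about 63% in these data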;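 further: 0% = DMSO wells and 100% = LY294002 at 200 µM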
IEC-6 tox-2: rat IEC-6 cytotoxicity, KLF5 inhibitor counter-screen; shares compounds with KLF5 inhibitor; IEC-6 rat intestinal cells, viability luminescence; inhibition, % at 4 µM; 610 compounds, 56% hits; AID 1905; in the data active means inhibition above about 23%;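 further: cells exposed to compounds for 48 hours before viability read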
Active calls of the source: *; . = no result given.

SMILES	Ba/F3 V617F tox	IEC-6 tox-1	KLF5 inhibitor	GPR7 antag	BaF3 tox	DNA FID counter	KLF5 inh confirm	IEC-6 tox-2
CCC(=O)NC(c1ccc(OC)c(OC)c1)c1cc(Cl)c2cccnc2c1O (configuration not stated)	80.8*	10.7	68.1*	4.0	38.7*	-17.9	87.2*	30.4*
COc1ccc(OC)c(C2C3=C(COC3=O)Nc3cc4c(cc32)OCO4)c1 (configuration not stated)	96.1*	93.8*	88.0*	16.9	91.5*	-15.8	91.5*	82.3*
COc1ccccc1N1CCN(c2nc(C)nc3c2oc2ccccc23)CC1	64.8*	79.9*	66.7*	4.7	71.2*	-8.6	79.0*	64.2*
CC(C)(C)c1nc2sc3c(c2c(=O)o1)CCCC3	2.4	-2.8	68.7*	9.9	3.9	-1.9	2.5	-6.3
CCCCC(=O)NC(c1ccc(N(CC)CC)cc1)c1ccc2cccnc2c1O (configuration not stated)	.	10.6	68.5*	-13.9	.	-19.8	85.2*	43.8*
Cc1sc2nc(SCC(=O)NCc3cccs3)[nH]c(=O)c2c1C	1.6	-1.1	-29.7	-9.8	3.0	-3.1	.	.
O=C(COc1ccc(F)cc1)c1ccc2c(c1)CCCC2	5.9	-1.2	-59.1	19.4	6.1	-6.9	.	.
N/C(=N\OCc1ccc([N+](=O)[O-])cc1)c1ccccn1	1.4	0.5	87.8*	-8.3	8.9	2.2	97.3*	-2.7
O=C(NNc1cc(Cl)ccc1Cl)c1cccs1	3.2	6.3	3.1	-26.7	-6.0	-6.0	.	.
CCC(OC(=O)c1nsc(Cl)c1Cl)C(=O)NCc1cccs1 (configuration not stated)	0.0	1.8	-12.3	-4.1	2.0	-8.0	.	.
O=C(CN1C(=O)NC2(CCCC2)C1=O)Nc1ccccc1F	2.0	4.9	109.1*	-3.3	4.3	-2.0	0.9	-7.1
COc1ccccc1N1CC(C(=O)OCC(=O)c2ccc(F)cc2)CC1=O (configuration not stated)	-1.4	-2.8	-7.0	-3.8	1.3	-13.7	.	.
N#C/C(=C\c1ccc(F)c(Br)c1)C(=O)NC1CC1	.	-2.3	-30.2	5.9	.	-1.5	.	.
Cc1nc(-c2ccc(NC(=O)c3ccco3)cc2)cs1	.	0.7	87.4*	-3.0	.	-6.4	77.8*	13.9
COc1ccc(OC)c2[nH]c(C(=O)N/N=C/c3ccccc3O)cc12	.	12.3	96.1*	14.0	.	-13.9	90.5*	-3.8
O=C(c1cc(COc2ccc3ncccc3c2)on1)N1CCC(O)CC1	0.4	1.2	-26.6	-12.7	2.9	-6.8	.	.
COc1ccc2ccccc2c1CN1CCN(C(=O)c2ccccc2)CC1	9.4	7.4	19.3	-8.2	13.3	-10.4	.	.
COc1ccccc1NC(=O)CN1C(=O)COc2ccc(S(=O)(=O)N3CCC(C)CC3)cc21	.	-3.5	-4.0	-4.0	.	-43.6	.	.
Cc1ccc2nc(NC(=O)c3ccc(OCC4CCCO4)cc3)sc2c1 (configuration not stated)	-6.5	-7.8	67.7*	8.4	0.6	-7.0	-25.0	9.8
Cc1nc(-c2ccc(C(=O)Nc3ccc(F)cc3)cc2)cs1	3.6	3.2	-106.7	-11.7	6.8	-9.4	.	.
O=C1NC(=O)C(CC(=O)N(Cc2ccco2)C2(C(=O)NC3CCCC3)CCCCC2)N1 (configuration not stated)	0.8	-6.5	-8.7	10.9	4.5	-8.4	.	.
CCc1ccc(NC(=O)c2cnn3ccccc23)cc1	1.8	6.9	87.2*	14.2	4.5	-7.7	82.4*	2.6
COc1cc(NS(=O)(=O)c2ccc(NC(=O)COc3ccccc3Cl)cc2)nc(OC)n1	-3.0	-3.6	-42.6	6.2	1.5	-36.7	.	.
COc1ccc(/C=N\NC(=O)c2ccc(F)cc2)cc1COc1ccccc1C(N)=O	.	3.0	-20.9	-13.1	.	-32.7	.	.
CC(C)(C)c1ccc(-c2noc(CCC(=O)NCc3ccco3)n2)cc1	-3.3	-1.4	62.5*	-8.3	26.1	-16.7	65.1*	10.8
SMILES	Ba/F3 V617F tox	IEC-6 tox-1	KLF5 inhibitor	GPR7 antag	BaF3 tox	DNA FID counter	KLF5 inh confirm	IEC-6 tox-2
CC(C)(C)C(=O)Nc1ccc(NC(=O)c2ccco2)nc1	.	1.8	94.4*	4.7	.	-3.8	101.7*	8.8
Cc1cc2ccccn2c1C(=O)c1cccc([N+](=O)[O-])c1	-0.4	5.6	-6.5	-11.3	3.5	6.1	.	.
Oc1ccc(-c2nc(-c3ccc(O)c(O)c3)cs2)cc1	88.3*	-1.3	68.9*	10.4	81.0*	0.3	48.1	-1.4
COc1ccc(C(=O)Nc2nc3ccccc3s2)c(OC)c1	.	21.8	101.0*	-8.7	.	0.1	79.8*	17.1
COCCCNC(=S)NNC(=O)c1csc2ccccc12	-4.3	4.9	-3.0	-4.7	1.8	-2.1	.	.
Cc1nn(CC(=O)NCc2ccc(OC(C)C)cc2)c(=O)c2cc3occc3n12	-1.8	-3.0	-44.3	0.4	2.7	-13.6	.	.
CCOC(=O)C(=O)N1CCN(c2ccccc2OC)CC1	0.5	-4.0	-32.2	-13.1	8.2	-0.1	.	.
CCNCc1cc(Br)c(OCC(=O)Nc2ccccc2)c(OC)c1	-2.8	8.1	-24.6	5.6	0.8	24.8	.	.
COc1ccc(-c2nsc3c(N4CCCCC4C)ncnc23)cc1 (configuration not stated)	-0.6	-1.6	75.6*	-11.6	6.0	-2.8	91.6*	2.9
O=C(N=C1SC2CS(=O)(=O)CC2N1Cc1ccccc1Cl)C1CC1 (configuration not stated)	.	9.8	-19.0	-3.8	.	-31.5	.	.
COc1ccc(S(=O)(=O)N2c3ccccc3OCC2C)cc1 (configuration not stated)	72.0*	78.6*	84.0*	3.7	73.2*	-5.0	79.3*	59.5*
CCc1ccn2cc(-c3cc(-c4ccccc4)no3)nc2c1	4.1	19.1	83.8*	9.1	-4.2	-23.8	82.2*	-2.2
Cc1ccc2nc(NC(=O)c3ccccn3)sc2c1	4.7	19.9	64.7*	1.2	7.1	-5.0	86.8*	98.1*
Cc1nc(-c2ccc(C(=O)Nc3ccccc3F)cc2)cs1	-1.0	-3.6	71.0*	0.4	0.3	-7.9	3.8	-8.6
COc1ccccc1N1CCN(Cc2cc(Br)c(O)c3ncccc23)CC1	98.0*	0.9	93.0*	-12.2	85.7*	-9.4	65.0*	-2.5
Cc1ccc(C2CC(c3ccc(Br)cc3)=NN2C(=O)CSC2=NN3CCCC(=O)N=C3S2)cc1 (configuration not stated)	.	1.0	-20.0	1.2	.	-49.3	.	.
Cc1ccc(Sc2c([N+](=O)[O-])ncn2C)cc1	1.1	1.8	-20.4	-11.5	3.7	0.9	.	.
Cc1cc(C)c2nc(NC(=O)c3ccc(OCC4CCCO4)cc3)sc2c1 (configuration not stated)	-2.3	1.3	96.9*	3.1	4.6	-3.1	99.4*	-3.0
Cc1ccccc1N(CC(N)=O)S(C)(=O)=O	2.0	4.0	-12.6	-12.4	2.8	4.6	.	.
COc1ccc(C=O)cc1COc1ccccc1F	-3.7	0.5	9.4	1.0	-1.6	2.0	.	.
